# Results as given in article PMC7862700, “An all-to-all approach to the identification of sequence-specific readers for epigenetic DNA modifications on cytosine”.
# Key:
# Assay in all cases: DAPPL (digital affinity profiling via proximity ligation, sequencing); 10 mM Tris-HCl pH 7.5, 50 mM NaCl, 1 mM DTT, 4% glycerol, room temperature, 30 min; GST-TFs on glutathione beads, 16-mer random dsDNA library, 0.1% formaldehyde crosslink after washing; high values mean tight binding
# Conditions in all cases: protein: recombinant; tags: N-terminal GST; dsDNA, one strand shown
# FLI1 = molecular target: T1, FLI1 (Homo sapiens, UniProt Q01543 1-452)
# T1 sequence: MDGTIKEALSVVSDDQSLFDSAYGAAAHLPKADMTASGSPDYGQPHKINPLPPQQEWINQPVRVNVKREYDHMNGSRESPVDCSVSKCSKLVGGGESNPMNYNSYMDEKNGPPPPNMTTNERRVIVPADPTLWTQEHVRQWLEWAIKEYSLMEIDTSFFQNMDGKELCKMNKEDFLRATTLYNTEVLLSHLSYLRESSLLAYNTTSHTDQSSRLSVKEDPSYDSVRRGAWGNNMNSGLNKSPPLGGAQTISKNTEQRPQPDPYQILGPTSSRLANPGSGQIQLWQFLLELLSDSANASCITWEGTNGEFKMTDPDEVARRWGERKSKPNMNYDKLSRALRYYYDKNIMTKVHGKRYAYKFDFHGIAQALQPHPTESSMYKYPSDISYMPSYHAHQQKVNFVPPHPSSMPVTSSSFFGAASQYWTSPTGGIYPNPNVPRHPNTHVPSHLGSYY
# Method in brief: (§1)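 After expression in yeast as GST fusions, human transcription factors were bound to glutathione beads, DNA-barcoded and mixed with a tag-only sample. The pools were incubated with 200 nmole of a 16-mer random double-stranded DNA library in Tris/NaCl/DTT/glycerol buffer (30 min, room temperature), washed and crosslinked with 0.1% formaldehyde. Proximity ligation with BsaI/T4 ligase ran for 1 h at 37 °C, before PCR amplification and sequencing on an Illumina NextSeq500. Binding signal is a hexamer's read frequency for a factor divided by its frequency for the tag-only sample.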
# ELK1 = molecular target: T2, ELK1 (Homo sapiens, UniProt P19419 1-428)
# T2 sequence: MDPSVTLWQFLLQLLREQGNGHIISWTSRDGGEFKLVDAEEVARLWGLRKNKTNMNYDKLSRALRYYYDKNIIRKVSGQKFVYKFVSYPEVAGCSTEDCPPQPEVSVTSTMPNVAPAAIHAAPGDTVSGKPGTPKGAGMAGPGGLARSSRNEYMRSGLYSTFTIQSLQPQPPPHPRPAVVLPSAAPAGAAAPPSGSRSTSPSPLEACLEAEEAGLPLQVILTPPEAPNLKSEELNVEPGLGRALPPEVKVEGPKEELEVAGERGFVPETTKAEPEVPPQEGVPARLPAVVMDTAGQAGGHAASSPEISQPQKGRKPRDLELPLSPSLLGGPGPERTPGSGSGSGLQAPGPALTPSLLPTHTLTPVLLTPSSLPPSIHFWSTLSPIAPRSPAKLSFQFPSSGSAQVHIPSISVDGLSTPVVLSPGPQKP
# Method in brief: as §1
# GABPA = molecular target: T3, GABPA (Homo sapiens, UniProt Q06546 1-454)
# T3 sequence: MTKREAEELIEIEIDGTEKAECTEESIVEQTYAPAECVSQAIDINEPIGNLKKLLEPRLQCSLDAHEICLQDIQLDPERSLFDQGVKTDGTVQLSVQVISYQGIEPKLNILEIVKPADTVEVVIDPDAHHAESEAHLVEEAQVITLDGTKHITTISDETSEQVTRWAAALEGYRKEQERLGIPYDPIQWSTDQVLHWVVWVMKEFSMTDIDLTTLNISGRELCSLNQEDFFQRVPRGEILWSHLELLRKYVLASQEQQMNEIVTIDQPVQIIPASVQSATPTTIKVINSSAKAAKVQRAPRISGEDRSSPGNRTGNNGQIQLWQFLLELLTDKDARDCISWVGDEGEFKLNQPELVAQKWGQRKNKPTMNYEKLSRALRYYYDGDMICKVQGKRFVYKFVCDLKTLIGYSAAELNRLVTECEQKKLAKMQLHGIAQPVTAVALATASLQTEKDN
# Method in brief: as §1
# ERG = molecular target: T4, ERG (Homo sapiens, UniProt P11308 1-479)
# T4 sequence: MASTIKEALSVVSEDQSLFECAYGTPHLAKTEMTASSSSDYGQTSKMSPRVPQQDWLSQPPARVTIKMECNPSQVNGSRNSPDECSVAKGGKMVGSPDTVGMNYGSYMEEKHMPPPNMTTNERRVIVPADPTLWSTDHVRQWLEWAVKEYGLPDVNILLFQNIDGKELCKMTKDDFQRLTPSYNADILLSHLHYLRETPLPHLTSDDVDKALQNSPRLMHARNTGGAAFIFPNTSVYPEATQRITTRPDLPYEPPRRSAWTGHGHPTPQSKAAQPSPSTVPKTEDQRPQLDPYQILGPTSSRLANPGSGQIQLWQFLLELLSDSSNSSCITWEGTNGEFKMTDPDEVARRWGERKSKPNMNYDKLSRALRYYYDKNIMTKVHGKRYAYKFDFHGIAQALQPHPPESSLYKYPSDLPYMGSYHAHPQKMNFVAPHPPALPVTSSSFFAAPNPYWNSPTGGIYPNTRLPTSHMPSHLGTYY
# Method in brief: as §1
# ELF1 = ELF1 (Homo sapiens, UniProt P32519 1-619)
# Sequence of ELF1 (P32519 whole entry): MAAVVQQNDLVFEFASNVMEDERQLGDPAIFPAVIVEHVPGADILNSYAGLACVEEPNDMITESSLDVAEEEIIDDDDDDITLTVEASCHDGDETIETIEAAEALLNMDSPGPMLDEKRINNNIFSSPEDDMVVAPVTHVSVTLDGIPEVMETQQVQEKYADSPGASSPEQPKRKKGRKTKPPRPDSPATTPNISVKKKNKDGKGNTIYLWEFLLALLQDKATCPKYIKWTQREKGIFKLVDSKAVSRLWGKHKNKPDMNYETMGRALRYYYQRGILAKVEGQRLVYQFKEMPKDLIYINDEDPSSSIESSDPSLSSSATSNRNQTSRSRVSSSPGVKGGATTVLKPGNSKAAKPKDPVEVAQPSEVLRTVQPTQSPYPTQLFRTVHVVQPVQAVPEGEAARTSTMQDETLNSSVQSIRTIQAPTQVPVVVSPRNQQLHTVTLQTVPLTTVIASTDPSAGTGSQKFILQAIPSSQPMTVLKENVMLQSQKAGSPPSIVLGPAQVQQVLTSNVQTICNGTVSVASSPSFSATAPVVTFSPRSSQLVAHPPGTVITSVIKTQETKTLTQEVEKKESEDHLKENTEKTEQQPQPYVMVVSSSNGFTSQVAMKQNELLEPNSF
# Method in brief: as §1
# EHF = molecular target: T5, EHF (Homo sapiens, UniProt Q9NZC4 1-300)
# T5 sequence: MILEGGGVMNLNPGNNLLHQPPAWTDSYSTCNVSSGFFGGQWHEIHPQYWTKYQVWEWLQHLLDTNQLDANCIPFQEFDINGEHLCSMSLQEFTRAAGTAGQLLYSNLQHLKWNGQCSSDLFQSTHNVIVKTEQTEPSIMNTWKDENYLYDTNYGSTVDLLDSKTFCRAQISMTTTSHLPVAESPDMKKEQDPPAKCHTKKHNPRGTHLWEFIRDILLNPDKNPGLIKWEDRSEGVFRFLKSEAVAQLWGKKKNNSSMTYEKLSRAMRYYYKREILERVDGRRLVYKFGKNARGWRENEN
# Method in brief: as §1
# SPIB = SPIB (Homo sapiens, UniProt Q01892 1-262)
# Sequence of SPIB (Q01892 whole entry): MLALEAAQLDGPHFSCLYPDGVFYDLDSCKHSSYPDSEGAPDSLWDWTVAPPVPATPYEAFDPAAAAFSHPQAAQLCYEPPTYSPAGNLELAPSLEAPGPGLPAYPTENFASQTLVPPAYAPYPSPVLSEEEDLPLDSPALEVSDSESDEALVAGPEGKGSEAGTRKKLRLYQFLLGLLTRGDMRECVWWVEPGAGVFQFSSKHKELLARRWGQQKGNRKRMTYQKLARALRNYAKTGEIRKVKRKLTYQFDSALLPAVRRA
# Method in brief: as §1
# ELK3 = molecular target: T6, ELK3 (Homo sapiens, UniProt P41970 1-407)
# T6 sequence: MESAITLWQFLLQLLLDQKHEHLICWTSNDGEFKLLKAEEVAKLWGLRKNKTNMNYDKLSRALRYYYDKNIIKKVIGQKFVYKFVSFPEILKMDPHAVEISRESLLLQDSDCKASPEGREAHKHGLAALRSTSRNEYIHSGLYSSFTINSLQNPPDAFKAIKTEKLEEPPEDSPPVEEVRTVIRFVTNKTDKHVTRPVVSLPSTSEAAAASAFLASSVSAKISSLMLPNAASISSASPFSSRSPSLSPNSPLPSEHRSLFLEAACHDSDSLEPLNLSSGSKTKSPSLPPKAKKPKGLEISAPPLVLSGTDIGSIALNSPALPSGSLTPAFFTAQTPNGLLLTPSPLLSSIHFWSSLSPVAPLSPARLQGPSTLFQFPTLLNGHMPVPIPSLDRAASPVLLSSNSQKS
# Method in brief: as §1
# FEV = molecular target: T7, FEV (Homo sapiens, UniProt Q99581 1-238)
# T7 sequence: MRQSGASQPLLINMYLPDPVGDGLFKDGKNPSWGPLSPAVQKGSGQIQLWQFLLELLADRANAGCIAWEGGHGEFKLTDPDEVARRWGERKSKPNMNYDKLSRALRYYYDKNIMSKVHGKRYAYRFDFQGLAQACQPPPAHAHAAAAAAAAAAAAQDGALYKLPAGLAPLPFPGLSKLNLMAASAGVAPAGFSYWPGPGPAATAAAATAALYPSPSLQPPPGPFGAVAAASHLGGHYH
# Method in brief: as §1
# ETV5 = ETV5 (Homo sapiens, UniProt P41161 1-510)
# Sequence of ETV5 (P41161 whole entry): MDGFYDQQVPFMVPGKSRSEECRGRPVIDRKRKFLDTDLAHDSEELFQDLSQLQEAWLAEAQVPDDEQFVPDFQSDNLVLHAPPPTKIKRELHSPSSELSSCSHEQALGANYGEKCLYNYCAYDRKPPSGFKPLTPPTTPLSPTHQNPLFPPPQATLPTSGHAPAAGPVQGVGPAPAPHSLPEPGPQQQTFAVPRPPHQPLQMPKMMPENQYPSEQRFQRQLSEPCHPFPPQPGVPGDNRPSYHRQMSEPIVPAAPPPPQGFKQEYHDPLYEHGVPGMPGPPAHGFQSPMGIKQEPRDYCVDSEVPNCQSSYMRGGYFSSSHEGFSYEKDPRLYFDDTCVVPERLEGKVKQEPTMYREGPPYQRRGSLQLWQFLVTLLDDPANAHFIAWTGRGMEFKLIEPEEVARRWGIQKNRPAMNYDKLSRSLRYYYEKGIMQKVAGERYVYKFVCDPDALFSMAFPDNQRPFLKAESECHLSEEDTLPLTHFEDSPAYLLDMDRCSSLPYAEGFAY
# Method in brief: as §1
# SPIC = molecular target: T8, SPIC (Homo sapiens, UniProt Q8N5J4 1-248)
# T8 sequence: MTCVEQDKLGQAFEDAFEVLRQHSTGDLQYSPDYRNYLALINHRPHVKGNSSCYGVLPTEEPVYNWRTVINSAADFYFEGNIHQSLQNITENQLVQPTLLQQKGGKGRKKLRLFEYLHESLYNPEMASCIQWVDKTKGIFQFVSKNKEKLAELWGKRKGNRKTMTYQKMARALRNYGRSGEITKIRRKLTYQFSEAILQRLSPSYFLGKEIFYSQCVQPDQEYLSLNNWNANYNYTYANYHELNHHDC
# Method in brief: as §1
# ELF4 = ELF4 (Homo sapiens, UniProt Q99607 1-663)
# Sequence of ELF4 (Q99607 whole entry): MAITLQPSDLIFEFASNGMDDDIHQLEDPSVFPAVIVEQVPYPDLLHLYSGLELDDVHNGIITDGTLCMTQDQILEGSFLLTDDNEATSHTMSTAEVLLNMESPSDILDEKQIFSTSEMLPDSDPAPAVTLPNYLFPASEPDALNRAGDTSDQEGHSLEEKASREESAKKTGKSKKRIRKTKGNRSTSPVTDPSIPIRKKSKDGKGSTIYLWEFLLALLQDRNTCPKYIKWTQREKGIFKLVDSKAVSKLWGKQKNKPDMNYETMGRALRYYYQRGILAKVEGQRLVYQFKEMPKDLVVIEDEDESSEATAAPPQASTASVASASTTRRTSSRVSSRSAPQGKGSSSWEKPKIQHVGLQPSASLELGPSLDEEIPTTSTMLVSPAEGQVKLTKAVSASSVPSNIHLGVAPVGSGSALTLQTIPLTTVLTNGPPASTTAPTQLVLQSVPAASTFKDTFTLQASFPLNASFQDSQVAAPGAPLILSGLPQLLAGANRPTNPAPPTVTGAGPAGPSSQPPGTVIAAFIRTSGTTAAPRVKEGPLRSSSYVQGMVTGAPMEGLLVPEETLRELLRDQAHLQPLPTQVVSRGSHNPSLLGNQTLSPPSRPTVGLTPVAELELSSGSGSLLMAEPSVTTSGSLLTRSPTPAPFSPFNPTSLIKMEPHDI
# Method in brief: as §1
# ELK4 = molecular target: T9, ELK4 (Homo sapiens, UniProt P28324-2 1-405)
# T9 sequence: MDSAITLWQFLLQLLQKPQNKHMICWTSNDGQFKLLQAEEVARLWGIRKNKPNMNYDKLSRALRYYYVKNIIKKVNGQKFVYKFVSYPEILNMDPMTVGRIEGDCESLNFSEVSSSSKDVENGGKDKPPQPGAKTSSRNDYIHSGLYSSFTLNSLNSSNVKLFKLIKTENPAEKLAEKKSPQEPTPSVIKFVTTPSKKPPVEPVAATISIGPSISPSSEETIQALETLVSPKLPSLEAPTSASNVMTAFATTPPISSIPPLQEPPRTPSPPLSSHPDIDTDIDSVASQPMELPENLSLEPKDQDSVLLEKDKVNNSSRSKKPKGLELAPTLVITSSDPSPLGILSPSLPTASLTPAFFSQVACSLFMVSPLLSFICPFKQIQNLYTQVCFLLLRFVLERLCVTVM
# Method in brief: as §1
# ETV2 = molecular target: T10, ETV2 (Homo sapiens, UniProt O00321 1-342)
# T10 sequence: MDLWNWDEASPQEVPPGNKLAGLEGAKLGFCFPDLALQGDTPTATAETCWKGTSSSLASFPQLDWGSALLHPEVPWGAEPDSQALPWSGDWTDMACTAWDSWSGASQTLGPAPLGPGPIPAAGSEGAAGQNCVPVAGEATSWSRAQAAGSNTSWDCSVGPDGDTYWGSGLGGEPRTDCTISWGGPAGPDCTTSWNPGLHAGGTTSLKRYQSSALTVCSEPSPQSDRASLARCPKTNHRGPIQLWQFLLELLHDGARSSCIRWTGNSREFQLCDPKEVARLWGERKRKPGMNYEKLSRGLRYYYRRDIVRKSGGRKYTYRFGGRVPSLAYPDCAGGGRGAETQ
# Method in brief: as §1
# ELF3 = molecular target: T11, ELF3 (Homo sapiens, UniProt P78545 1-371)
# T11 sequence: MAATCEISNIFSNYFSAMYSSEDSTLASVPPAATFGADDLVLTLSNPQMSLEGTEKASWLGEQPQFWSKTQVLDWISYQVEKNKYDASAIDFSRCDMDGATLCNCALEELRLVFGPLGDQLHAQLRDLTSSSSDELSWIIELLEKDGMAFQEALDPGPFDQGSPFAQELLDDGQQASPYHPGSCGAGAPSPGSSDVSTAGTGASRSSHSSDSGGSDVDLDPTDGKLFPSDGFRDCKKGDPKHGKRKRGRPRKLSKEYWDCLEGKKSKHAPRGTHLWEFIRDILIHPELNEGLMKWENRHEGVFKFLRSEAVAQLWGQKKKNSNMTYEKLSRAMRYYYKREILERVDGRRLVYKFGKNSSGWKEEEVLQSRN
# Method in brief: as §1
# ETV1 = ETV1 (Homo sapiens, UniProt P50549 1-477)
# Sequence of ETV1 (P50549 whole entry): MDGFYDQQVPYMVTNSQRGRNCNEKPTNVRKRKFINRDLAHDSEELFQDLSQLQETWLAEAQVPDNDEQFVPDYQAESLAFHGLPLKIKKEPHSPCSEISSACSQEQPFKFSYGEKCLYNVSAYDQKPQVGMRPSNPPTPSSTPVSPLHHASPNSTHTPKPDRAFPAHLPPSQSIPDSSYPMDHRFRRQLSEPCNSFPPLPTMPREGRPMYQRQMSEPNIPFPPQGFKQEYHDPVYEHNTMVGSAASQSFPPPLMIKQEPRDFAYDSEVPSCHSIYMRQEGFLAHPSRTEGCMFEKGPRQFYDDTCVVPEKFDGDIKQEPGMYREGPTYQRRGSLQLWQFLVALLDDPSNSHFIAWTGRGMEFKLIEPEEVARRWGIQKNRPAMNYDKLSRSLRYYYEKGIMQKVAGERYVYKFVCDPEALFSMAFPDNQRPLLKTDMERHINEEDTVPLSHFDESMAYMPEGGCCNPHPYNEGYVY
# Method in brief: as §1
sequence,measurement,setting,value
CGCTTG,binding signal,FLI1,"1.1 fold enrichment (6-mer frequency, TF over GST control)"
same,binding signal,ELK1,"1.14 fold enrichment (6-mer frequency, TF over GST control)"
same,binding signal,GABPA,"1.09 fold enrichment (6-mer frequency, TF over GST control)"
same,binding signal,ERG,"1.05 fold enrichment (6-mer frequency, TF over GST control)"
same,binding signal,ELF1,"1.07 fold enrichment (6-mer frequency, TF over GST control)"
same,binding signal,EHF,"1.04 fold enrichment (6-mer frequency, TF over GST control)"
same,binding signal,SPIB,"1.25 fold enrichment (6-mer frequency, TF over GST control)"
same,binding signal,ELK3,"1.07 fold enrichment (6-mer frequency, TF over GST control)"
same,binding signal,FEV,"1.08 fold enrichment (6-mer frequency, TF over GST control)"
same,binding signal,ETV5,"1.06 fold enrichment (6-mer frequency, TF over GST control)"
same,binding signal,SPIC,"1.16 fold enrichment (6-mer frequency, TF over GST control)"
same,binding signal,ELF4,"1.01 fold enrichment (6-mer frequency, TF over GST control)"
same,binding signal,ELK4,"1 fold enrichment (6-mer frequency, TF over GST control)"
same,binding signal,ETV2,"1.07 fold enrichment (6-mer frequency, TF over GST control)"
same,binding signal,ELF3,"1.2 fold enrichment (6-mer frequency, TF over GST control)"
same,binding signal,ETV1,"1.15 fold enrichment (6-mer frequency, TF over GST control)"
